CHX counter = affects cycloheximide protein synthesis inhibition readout, counter-screen; hit rate 12% among 300,000; max response, %; cell reporter, cycloheximide protein synthesis inhibition counterscreen; in the data active means max response mostly above about 13%, no sharp cut-off; inactive means mostly below about 14%; further: read at 38.3 µM for the half of the compounds with a filed dose
Pf growth 96h = P. falciparum growth inhibition at 96 hours; P. falciparum luciferase reporter growth, 96 h; hit rate 6.9% among 320,000; Potency, µM (top dose mostly 28.7 µM), actives largely listed as inhibitors
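Compounds incubated with erythrocytes infected by luciferase-expressing P. falciparum (2% hematocrit, 0.05% parasitemia final) for 96 hours, 37 C in 5% CO2. Growth inhibition scored as decreased luciferase luminescence.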
NS1 inh = blocks influenza NS1 protein function; AID 2326; hit rate 0.4% among 270,000; Potency, µM (top dose mostly 46.1 µM); calls by dose curve; further: actives are rising curves; nearly all actives have a fitted effect of over 50% in size
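Growth recovery, yeast-based: influenza A NS1 expressed in S. cerevisiae causes slow growth, and suppressors are detected by OD600. The parent strain without NS1 is used as positive control.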
Pf growth 48h = P. falciparum growth inhibition at 48 hours (one generation); P. falciparum luciferase growth in erythrocytes, 48 h; Potency, µM (series often up to 28.7 µM), most hits filed as inhibitors; hit rate 5.9% among 310,000
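Firefly luciferase activity from engineered P. falciparum reports growth; inhibitors lower the luminescent signal. Cultures contained 2% hematocrit erythrocytes at 0.1% final parasitemia.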
Shiga toxin inh = inhibitors of Shiga toxin in Vero cells. Vero cells, Shiga toxin protein synthesis inhibition reporter. inhibition, % at 38.7 µM. hit rate 9.2% among 290,000. AID 2315; in the data active means inhibition mostly above about 28%, no sharp cut-off; inactive means mostly below about 43%
A number is an active result; . = inactive; ? = inconclusive; / = not tested or not shown; + = active, no number; [ ] = dose if it differs, or a comment. An excerpt weighted towards active compounds, which were near 21% of everything screened. Unless noted, the call rests on the fitted dose curve; in most records, active means well fitted inhibition curve with a large enough effect; inconclusive means small, poorly fitted or top-dose-only effect, or another doubt; inactive means no such curve, though single readings can be large or run the other way.

SMILES	CHX counter	Pf growth 96h	NS1 inh	Pf growth 48h	Shiga toxin inh
C#CCOCCOCCOCCNc1nc(N2CCN(C(=O)C([C@@H](C)CC)n3cc(C(N)Cc4ccc(O)cc4)nn3)CC2)nc(N2CCN(C(=O)[C@H](CCC(=O)O)n3cc(C(N)Cc4ccc(O)cc4)nn3)CC2)n1 (stereo partly drawn)	.	.	.	.	.
Cc1ccc(NC(=O)c2cc3c(=O)oc4ccccc4c3s2)nc1	.	?	.	.	.
Cn1c(=O)c2c(SCC(N)=O)nc(CC(C)(C)C)nc2n(C)c1=O	.	.	.	.	.
C/C(Cn1nnc([N+](=O)[O-])n1)=N\NC(=O)c1ccccc1Cl	22.3	9.28µM	?	7.38µM	.
Cc1sc2ncnc(N3CCC(C(=O)Nc4ccc(C#N)c(Cl)c4)CC3)c2c1C	/	12µM	/	?	/
CCC(C(=O)Nc1nccs1)c1ccccc1 (stereo not drawn)	.	.	?	?	.
CCOc1cccc2cc(C(=O)N3CCOCC3)c(=O)oc12	.	12µM	.	.	.
O=C(C1CC1)N1CCN(S(=O)(=O)c2ccc3c(c2)OCCO3)CC1	.	.	/	.	.
O=C(COc1ccc(Br)cc1)NNC(=S)NCc1ccccc1	.	.	.	.	.
CCCc1ccc(C(=O)CCC(=O)O)cc1	52	.	?	.	65
COc1cccc(/C=C2\SC(=S)N(CCC(=O)Nc3ccc(O)cc3)C2=O)c1	30.1	?	.	.	46.6
COC(=O)CC1C(=O)NCCN1C(=O)CSc1nc2cc(Cl)ccc2o1 (stereo not drawn)	.	.	.	.	.
CC(NS(=O)(=O)c1ccc(F)cc1)C(=O)Nc1ccc2c(c1)OCCO2 (stereo not drawn)	11	.	.	.	.
CCOc1cc(/C=C2/C(=N)N3N=C(C)SC3=NC2=O)ccc1OS(=O)(=O)c1ccc(C)cc1	.	.	.	.	.
CN1c2ccccc2-c2nc3ccccc3n2C1c1cccs1 (stereo not drawn)	.	1.65µM	.	8.28µM	.
Cc1cc(C)cc(OC(=O)C23CCC(C)(C(=O)O2)C3(C)C)c1 (stereo not drawn)	.	?	.	.	.
CC(NC(=O)C(=O)c1cn(CC(=O)N2CCOCC2)c2ccccc12)c1ccccc1 (stereo not drawn)	.	?	.	.	.
CCc1ccc(C(=O)COC(=O)c2cnccn2)cc1	.	/	.	.	.
CCC1(c2ccccc2)NC(=O)N(CC(=O)Nc2cc(S(=O)(=O)N3CCCCCC3)ccc2OC)C1=O (stereo not drawn)	/	7.4µM	/	9.3µM	/
C[C@H](NC(=O)c1nc[nH]c1C(=O)NCCCCCNC(=O)OC(C)(C)C)C(=O)OCc1ccccc1	.	.	.	.	.
C/C(CCc1ccccc1)=N\NC(=O)c1ccccc1[N+](=O)[O-]	.	.	.	.	.
Cc1ccc2c(C)c(C(=O)N(C)C(C)c3ccncn3)oc2c1C (stereo not drawn)	13	.	.	.	54
Cc1ccc(NC(=O)COc2ccc3c(c2)CCC3)nc1	/	.	/	.	/
COc1ccc(C(=O)N2CCN(S(=O)(=O)c3ccc(C)cc3C)CC2)cc1OC	.	.	.	.	.
CC1CC(C)CN(C(=O)COC(=O)CCc2nc3ccccc3c(=O)[nH]2)C1 (stereo not drawn)	.	.	.	.	.
SMILES	CHX counter	Pf growth 96h	NS1 inh	Pf growth 48h	Shiga toxin inh
Oc1nc(Nc2cccc(Cl)c2)sc1/C=C1\C=Nc2ccccc21	.	?	.	.	.
CCCCn1c(N)c(N(CC(C)C)C(=O)c2ccc(C)c(S(=O)(=O)N3CCCCC3)c2)c(=O)[nH]c1=O	/	.	/	?	/
CCC(=O)NC(c1cc(Cl)c2cccnc2c1O)C(C)C (stereo not drawn)	/	13.1µM	/	2.94µM	/
COC(=O)C1=C(CS(=O)(=O)c2ccccc2)NC(=O)NC1c1ccc(OC)c(OC)c1 (stereo not drawn)	.	?	.	.	.
O=C(c1ccc(Br)cc1)N(Cc1nc2ccccc2c(=O)[nH]1)C1CCCC1	.	.	.	?	.
Cc1ccc(C)c(Cn2nc3c4ccccc4n(Cc4ccccc4)cc-3c2=O)c1	.	.	.	13µM	.
COc1ccc(F)cc1-c1nc(N)nc(N)n1	/	.	/	.	/
Cc1ccccc1OCCCC(=O)Nc1ccc2c(c1)OCO2	32	.	.	.	+
Cc1ccnc2nc(C(=O)OCC(=O)NCCc3ccccc3)nn12	.	.	.	.	.
O=C(Nc1ccc([N+](=O)[O-])cc1)c1cc2ccccc2nc1Cl	20	?	.	?	.
CCc1ccc(CN(C)CC(O)COc2cccc3ccccc23)cc1 (stereo not drawn)	.	?	.	.	.
C[C@@H](C(=O)Nc1ccc2c(c1)OCCO2)n1c(=O)[nH]c2ccccc2c1=O	48.8	.	.	.	147.4
Cc1cccc(N2CCN(C(=S)Nc3ccc4nc(N5CCN(C)CC5)cc(C)c4c3)CC2)c1C	.	?	/	12µM	.
CCN(C(=O)COC(=O)c1c(-c2ccccc2)noc1C)c1c(N)n(Cc2ccccc2)c(=O)[nH]c1=O	.	?	.	?	.
O=Cc1c(NCc2ccc(F)cc2)c2ccccc2[nH]c1=O	.	10µM	.	.	.
CN(C)Cc1c(C(=O)Nc2ccccc2)[nH]c2ccccc12	/	9.28µM	/	2.94µM	/
Nc1nc2ccccc2n1C(=O)c1ccccc1	.	.	.	.	.
CC1CCCN(C(=O)C(Cc2ccccc2)n2cccc2)C1 (stereo not drawn)	.	.	.	/	.
COc1cc2c(=O)n(CC3CCCO3)c(=O)n(CC(=O)Nc3cccc(Cl)c3)c2cc1OC (stereo not drawn)	.	.	.	/	.
O=C(O)C1CCN(C(=O)CCN2C(=O)S/C(=C\c3ccccc3)C2=O)CC1	.	.	.	.	.
CCCC(C)c1nnc(NC(=O)CCS(=O)(=O)c2ccccc2)s1 (stereo not drawn)	.	.	.	.	.
COCc1c(C(=O)NC2CCCCCC2)oc2ccccc12	22	.	.	.	62
COc1ccc(-n2nc3cc(N)c(Br)cc3n2)cc1	30	?	.	.	/
COc1ccc(Cn2c(C3CC3)nc3ccc(NC(=O)c4ccco4)cc3c2=O)cc1	.	2.08µM	.	2.94µM	.
Cn1c(C(=O)N2COCC2(C)C)cc2c(=O)n3ccccc3nc21	35	.	.	.	75
SMILES	CHX counter	Pf growth 96h	NS1 inh	Pf growth 48h	Shiga toxin inh
Cn1c(=O)c2c(SCC(=O)NC3CCCC3)nc(CC(C)(C)C)nc2n(C)c1=O	.	13µM	.	?	.
Nc1ccc(C(=O)OCCCc2nc3cc4ccccc4cc3[nH]2)cc1	.	?	.	?	.
COc1cc(C#N)ccc1OCC(=O)Nc1cccc(S(=O)(=O)N2CCCC2)c1	.	8.3µM	/	9.3µM	.
CCOC(=O)c1cc(NC(=O)c2ccoc2C)cc(C(=O)OCC)c1	16.7	.	.	?	.
c1ccc(-c2nccc(-c3ccc4c(c3)OCO4)n2)cc1	55	.	.	.	70
COc1ccc(C(=O)NN/C(=N/S(=O)(=O)c2ccc(C)cc2)c2ccccc2)cc1	52	.	.	.	59
COc1ccc(OC)c(N=Cc2c(O)c3ccccc3oc2=O)c1	.	.	.	.	.
COC(=O)CC(c1ccc(F)cc1)n1c(C)ccc1C (stereo not drawn)	.	13µM	.	?	.
Cn1ccnc1CN1CCN(C(=O)c2cc(COc3ccc(F)c(F)c3)on2)CC1	.	.	.	.	.

High-throughput results from PubChem.
